# Measured values published in the supplement of paper PMC8728848.
# This excerpt belongs to a sample that is enriched for the strongest signals.
# B1: RS2L (Ralstonia solanacearum), B5RXL5_RALSO (protein)
# chain: MAQQGVFTLPANTSFGVTAFANAANTQTIQVLVDNVVKATFTGSGTSDKLLGSQVLNSGSGAIKIQVSVNGKPSDLVSNQTILANKLNFAMVGSEDGTDNDYNDGIAVLNWPLG
# Columns and labels:
# Assay in all cases: glycan array binding signal (z-score within array); higher = stronger binding
# Conditions in all cases: glycan notation: IUPAC condensed, linker removed
# [1] = biological target: Fuc(a1-2)Gal(b1-3)GlcNAc(b1-2)Man(a1-3)[Fuc(a1-2)Gal(b1-3)GlcNAc(b1-2)Man(a1-6)]Man(b1-4)GlcNAc(b1-4)[Fuc(a1-6)]GlcNAc
# Method in brief: (§1)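 Columns mapping to the same glycan were averaged after glycan names were converted to IUPAC-condensed notation. The data come from 3228 arrays in the Consortium for Functional Glycomics database, limited to those with an available protein sequence. Binding is reported as a within-array Z-score averaged across arrays of one protein sequence and across linkers.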
# [2] = biological target: Fuc(a1-2)Gal(b1-3)GlcNAc(b1-3)[Gal(b1-4)GlcNAc(b1-6)]Gal(b1-4)Glc
# Method in brief: as §1
# [3] = biological target: Fuc(a1-2)Gal(b1-4)GlcNAc(b1-3)GalNAc
# Method in brief: as §1
# [4] = biological target: Fuc(a1-2)Gal(b1-4)[Fuc(a1-3)]GlcNAc(b1-2)[Fuc(a1-2)Gal(b1-4)[Fuc(a1-3)]GlcNAc(b1-4)]Man(a1-3)[Fuc(a1-2)Gal(b1-4)[Fuc(a1-3)]GlcNAc(b1-2)Man(a1-6)]Man(b1-4)GlcNAc(b1-4)GlcNAc
# Method in brief: as §1
# [5] = biological target: Fuc(a1-2)[GalNAc(a1-3)]Gal(b1-4)Glc
# Method in brief: as §1
# [6] = biological target: Fuc(a1-2)[GalNAc(a1-3)]Gal(b1-4)[Fuc(a1-3)]GlcNAc(b1-3)GalNAc
# Method in brief: as §1
# [7] = biological target: Fuc(a1-3)[Gal(b1-4)]GlcNAc(b1-3)GalNAc
# Method in brief: as §1
# [8] = biological target: Gal(b1-3)GlcNAc(b1-3)Gal(b1-4)GlcNAc(b1-6)[Gal(b1-3)GlcNAc(b1-3)]Gal(b1-4)Glc
# Method in brief: as §1
# [9] = biological target: Gal(b1-4)GlcNAc(b1-6)Gal(b1-4)GlcNAc
# Method in brief: as §1
# [10] = biological target: GalNAc(b1-3)Gal
# Method in brief: as §1
# [11] = biological target: GalNAc(b1-4)Gal(b1-4)Glc
# Method in brief: as §1
# [12] = biological target: GalNAc(b1-6)GalNAc
# Method in brief: as §1
# [13] = biological target: GlcNAc(a1-4)Gal(b1-4)GlcNAc(b1-3)Gal(b1-4)[Fuc(a1-3)]GlcNAc(b1-3)Gal(b1-4)[Fuc(a1-3)]GlcNAc
# Method in brief: as §1
# [14] = biological target: GlcNAc(b1-3)Gal(b1-3)GalNAc
# Method in brief: as §1
# [15] = biological target: GlcNAc(b1-3)GalNAc
# Method in brief: as §1
# [16] = biological target: Kdn(a2-3)Gal(b1-4)Glc
# Method in brief: as §1
# [17] = biological target: Kdn(a2-6)Gal(b1-4)GlcNAc
# Method in brief: as §1
# [18] = biological target: Man(a1-2)Man(a1-2)Man(a1-6)[Man(a1-3)]Man
# Method in brief: as §1
# [19] = biological target: Man(a1-2)Man(a1-3)[Man(a1-2)Man(a1-6)]Man(a1-6)[Man(a1-2)Man(a1-2)Man(a1-3)]Man
# Method in brief: as §1
# [20] = biological target: Man(a1-2)Man(a1-3)[Man(a1-2)Man(a1-6)]Man(a1-6)[Man(a1-2)Man(a1-2)Man(a1-3)]Man(b1-4)GlcNAc(b1-4)GlcNAc
# Method in brief: as §1
# [21] = biological target: Man(a1-2)Man(a1-6)[Man(a1-3)]Man(a1-6)[Man(a1-2)Man(a1-2)Man(a1-3)]Man
# Method in brief: as §1
# [22] = biological target: Man(a1-2)Man(a1-6)[Man(a1-3)]Man(a1-6)[Man(a1-2)Man(a1-2)Man(a1-3)]Man(b1-4)GlcNAc(b1-4)GlcNAc
# Method in brief: as §1
# [23] = biological target: Man(a1-3)[Man(a1-6)]Man
# Method in brief: as §1
# [24] = biological target: Man(a1-3)[Man(a1-6)]Man(a1-6)[Man(a1-2)Man(a1-3)]Man(b1-4)GlcNAc(b1-4)GlcNAc
# Method in brief: as §1
# [25] = biological target: Man(a1-3)[Man(a1-6)]Man(a1-6)[Man(a1-3)]Man
# Method in brief: as §1
# [26] = biological target: Man(a1-3)[Man(a1-6)]Man(a1-6)[Man(a1-3)]Man(b1-4)GlcNAc(b1-4)GlcNAc
# Method in brief: as §1
# [27] = biological target: Neu5Ac(a2-3)Gal(b1-3)GalNAc(b1-3)Gal(a1-4)Gal(b1-4)Glc
# Method in brief: as §1
# [28] = biological target: Neu5Ac(a2-3)Gal(b1-3)GlcNAc
# Method in brief: as §1
# [29] = biological target: Neu5Ac(a2-3)Gal(b1-4)GlcNAc(b1-2)Man(a1-3)[GlcNAc(b1-2)Man(b1-4)GlcNAc(b1-2)Man(a1-6)]Man(b1-4)GlcNAc(b1-4)GlcNAc
# Method in brief: as §1
# [30] = biological target: Neu5Ac(a2-3)Gal(b1-4)GlcNAc(b1-6)[Neu5Ac(a2-3)Gal(b1-3)]GalNAc
# Method in brief: as §1
binder,measurement,setting,value
B1,glycan array binding signal (z-score),[1],0.443
same,glycan array binding signal (z-score),[2],-0.211
same,glycan array binding signal (z-score),[3],-0.205
same,glycan array binding signal (z-score),[4],-0.175
same,glycan array binding signal (z-score),[5],-0.244
same,glycan array binding signal (z-score),[6],-0.233
same,glycan array binding signal (z-score),[7],-0.24
same,glycan array binding signal (z-score),[8],-0.246
same,glycan array binding signal (z-score),[9],-0.255
same,glycan array binding signal (z-score),[10],-0.243
same,glycan array binding signal (z-score),[11],-0.247
same,glycan array binding signal (z-score),[12],-0.243
same,glycan array binding signal (z-score),[13],-0.12
same,glycan array binding signal (z-score),[14],-0.245
same,glycan array binding signal (z-score),[15],-0.249
same,glycan array binding signal (z-score),[16],-0.242
same,glycan array binding signal (z-score),[17],-0.251
same,glycan array binding signal (z-score),[18],6.32
same,glycan array binding signal (z-score),[19],6.92
same,glycan array binding signal (z-score),[20],3.42
same,glycan array binding signal (z-score),[21],5.7
same,glycan array binding signal (z-score),[22],5.97
same,glycan array binding signal (z-score),[23],7.32
same,glycan array binding signal (z-score),[24],6.99
same,glycan array binding signal (z-score),[25],5.11
same,glycan array binding signal (z-score),[26],5.42
same,glycan array binding signal (z-score),[27],-0.25
same,glycan array binding signal (z-score),[28],-0.247
same,glycan array binding signal (z-score),[29],-0.245
same,glycan array binding signal (z-score),[30],-0.254
